High-throughput results deposited in PubChem BioAssay by several laboratories.
The list is not random: actives were taken first. Their share in the collection is about 5.7%.
FAS TE block: inhibitors of human fatty acid synthase thioesterase domain. P49327. hit rate 0.67% among 360,000. inhibition, % at 15 µM. recombinant FAS-TE, OMFH fluorogenic substrate, fluorescence endpoint. AID 602261;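 active means compounds whose normalised, plate-corrected inhibition of enzyme fluorescence in the single-dose primary screen is 50% or more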
rCAG RNA binder: molecules binding r(CAG) RNA repeats; hit rate 1.3% among 370,000; r(CAG) RNA repeat, TO-PRO-1 dye displacement fluorescence; inhibition, % at 3 µM; AID 651821;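 active means inhibition above the plate cutoff, the mean of all test compounds on that plate plus 3 SD, cut at about 35% in these data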;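 further: higher means more dye released from RNA so lower well fluorescence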
Myeloid diff 2: myeloid differentiation induction. hit rate 1% among 360,000. calls only at 10 µM. ER-HoxA9 myeloid progenitors, lysozyme-GFP differentiation, flow cytometry;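 active means normalized GFP-positive differentiation at or above the plate's own cutoff, the solvent-only control mean plus 3 SD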;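 further: cells exposed to compound for four days before flow analysis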
GRIN3A LBD mod: NR3A (human) ligand-binding domain modulation; hit rate 2.5% among 340,000; NR3A LBD differential scanning fluorimetry, Tm shift; 0% = protein alone, 100% = glycine-bound protein; Tm shift relative to glycine control, % at 25 µM; AID 1259313;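 active means melting temperature shift of at least 10% of the positive control shift, at one fixed dose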
MPTP block: blocks calcium-induced mitochondrial swelling; isolated mouse mitochondria, Ca2+ swelling absorbance, 30 min; inhibition, % at 10 µM; hit rate 1.4% among 360,000; AID 602449;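 active means inhibition of 50% or more, scaled per plate between neutral and stimulator controls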
MPTP counter: Rhodamine 123 counter-screen of mitochondrial pore hits | shares compounds with MPTP block | isolated mitochondria, membrane potential, Rhodamine 123 fluorescence | inhibition, % at 10 µM | hit rate 78% among 5,000 | AID 624504; in the data active means inhibition above about 22%
MPTP swell DR: MPTP inhibition, dose response swelling confirmation | shares compounds with MPTP block | isolated mitochondria swelling, absorbance | IC50, µM | hit rate 58% among 780; in the data active means IC50 below about 20 µM
MPTP cs DR: MPTP inhibitor counter-screen activity, dose response. shares compounds with MPTP block. isolated mitochondria counterscreen, fluorescence read-out. IC50, µM. hit rate 49% among 780. AID 651564; in the data active means IC50 below about 80 µM
Large screens that a line does not name were inactive (follow-up assays come after a bar, where shown).

Cc1nn(C)c(C)c1CN(C)S(=O)(=O)c1ccc2ccccc2c1	MPTP block 109.5 | MPTP counter 102.1
Fc1ccc(NC(=S)Nc2ccccc2N2CCOCC2)cc1Cl	MPTP block 100 | MPTP counter 98
CC1(C(=O)NS(=O)(=O)c2ccccc2Cl)CCN1C(=O)Cc1ccccc1 (centres undefined)	none (no result: GRIN3A LBD mod)
CC(C)[C@H](NC(=O)c1ccc(Cl)c(Cl)c1)C(=O)N1CCC[C@H]1C(=O)NCCc1ccccc1Cl	none (no result: FAS TE block, Myeloid diff 2, GRIN3A LBD mod, MPTP block)
COc1cccc(CNC(=O)[C@H]2CCCN2C(=O)[C@H]2CCCN2C(=O)c2cccc(Cl)c2)c1	none (no result: FAS TE block, Myeloid diff 2, GRIN3A LBD mod, MPTP block)
O=C(Nc1cccc(Cl)c1)c1cccc(Oc2ccc([N+](=O)[O-])cc2Cl)c1	MPTP block 86.0 | MPTP counter 96.7
COc1ccc(-c2nc(CSCC(=O)NCCCN3CCCC3=O)c(C)o2)cc1	none
COc1cc(/C=N/NC(=O)c2cc(-c3cccn3C)n[nH]2)cc(OC)c1OC	none
Cc1ccc(NC(=S)Nc2ccc(Cl)c(Cl)c2)c(OC(F)F)c1	GRIN3A LBD mod 15, MPTP block 100 | MPTP counter 90
COc1ccc2[nH]cc(CCNC(=O)Nc3ccccc3)c2c1	none
O=C(CN(c1cc(Cl)ccc1Cl)S(=O)(=O)c1ccccc1)N1CCOCC1	none (no result: Myeloid diff 2)
CCn1c(CNC(=O)COc2ccc(C(C)C)cc2)nnc1SCC(=O)Nc1ccccc1C(C)C	MPTP block 53 | MPTP counter 57
CCOc1ccc(S(=O)(=O)Nc2ccc(Cl)cn2)c(C)c1C	none
O=C(NCCN1CCCC(O)C1)c1cc(COc2cccc(C(F)(F)F)c2)on1 (centres undefined)	none (no result: GRIN3A LBD mod)
CCc1ccc(NC(=S)NCC2CCCN2CC)cc1 (centres undefined)	none
O=C(Nc1ccc(Oc2ccccc2)cc1)c1csc([C@H]2C[C@H](O)[C@@H](CO)O2)n1	MPTP block 81 (no result: GRIN3A LBD mod) | MPTP counter 74
CC1CC1C(=O)N1CCC(Oc2cccnc2)CC1 (centres undefined)	none (no result: FAS TE block, Myeloid diff 2, GRIN3A LBD mod, MPTP block)
O=C(CNC(=O)c1cccc(Br)c1)N/N=C/c1cc(Br)cc(Br)c1O	GRIN3A LBD mod 17.1, MPTP block 66.2 | MPTP counter inactive
N#Cc1c(N)n(CCNC(=O)c2ccc(Cl)cc2)c2nc3ccccc3nc12	none
CCN(Cc1ccccc1)S(=O)(=O)c1ccc(C(=O)N(CCCN(C)C)c2nc3c(C)c(C)ccc3s2)cc1	MPTP block 82 | MPTP counter inactive
CCOc1cc(C)c(S(=O)(=O)Nc2ccc3cn[nH]c3c2)cc1C	MPTP block 72 (no result: rCAG RNA binder) | MPTP counter 76
COC(=O)c1ccc(Cl)c(NC(=O)NC23CC4CC(CC(C4)C2)C3)c1	MPTP block 94.2 | MPTP counter 82.5
Cc1ccc(S(=O)(=O)NCCN2CCOCC2)s1	none
COc1ccc2sc(N(CCCN(C)C)C(=O)c3ccc(S(=O)(=O)N4CCc5ccccc5C4)cc3)nc2c1	Myeloid diff 2 inconclusive, MPTP block 86 | MPTP counter inactive
CN1CCN(C(c2ccc(Br)cc2)c2cc(Cl)c3cccnc3c2O)CC1 (centres undefined)	Myeloid diff 2 inconclusive, GRIN3A LBD mod 34, MPTP block 76 | MPTP counter inactive
CNC(=S)Nc1ccc([N+](=O)[O-])c(C)c1	MPTP block 62 | MPTP counter 78
COc1ccccc1CNc1ccc2c(c1)OC[C@H](CC(C)C)NS2(=O)=O	none (no result: FAS TE block, Myeloid diff 2, GRIN3A LBD mod, MPTP block)
O=C(CC1NCCc2ccccc21)Nc1ccc(Oc2ccccc2)cc1 (centres undefined)	MPTP block 91.8 | MPTP counter inactive | MPTP swell DR 4.65 | MPTP cs DR 35.6
COc1ccc(CCNC(=O)Nc2cc(F)c(F)cc2Cl)cc1OC	none
CCN1CCN(c2ccc(S(=O)(=O)N3CCOCC3)cc2NC(=O)c2ccc(Cl)s2)CC1	none
COc1ccc(NS(=O)(=O)c2ccc(Cl)c(NC(=O)c3ccccc3F)c2)cc1	none
O=C(COC(=O)C1CC2C=CC1C2)Nc1cccc(S(=O)(=O)N2CCCCC2)c1 (centres undefined)	MPTP block 59 | MPTP counter 38
Cc1ccc(/C=C/C(=O)NC2=NCCS2)cc1	none
